The panel holds about 83,000 compounds, 20% with a hit somewhere; the sample as a whole holds those more often.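 Interpretation: 100, growth as untreated; towards 0, rising growth inhibition; 0, no net growth; 0 to -100, cell death. Compounds scoring below 10 were considered active.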 The source made the active and inactive calls.
Key:
Test in all cases: NCI-60 one-dose screen, 48 h (100 = growth as untreated, 0 = no growth, -100 = all killed)
Conditions in all cases: 10 µM unless noted
HCT-15 colon = system: HCT-15 colon
HT29 colon = system: HT29 colon
SNB-75 CNS = system: SNB-75 CNS
SNB-19 CNS = system: SNB-19 CNS
U251 CNS = system: U251 CNS
PC-3 prostate = system: PC-3 prostate
SK-MEL-5 melanoma = system: SK-MEL-5 melanoma
UACC-62 melanoma = system: UACC-62 melanoma
LOX IMVI melanoma = system: LOX IMVI melanoma
SK-MEL-28 melanoma = system: SK-MEL-28 melanoma

Measured: growth

Cc1nn(-c2ccc(-c3ccc(OC(F)(F)F)cc3)cc2)c2nc(-c3ccccc3)nc(N)c12
inactive: HCT-15 colon 95.6% | HT29 colon 90.2% | SNB-75 CNS 95% | SNB-19 CNS 90.7% | U251 CNS 85.5% | PC-3 prostate 93.2% | SK-MEL-5 melanoma 100% | UACC-62 melanoma 99.9% | LOX IMVI melanoma 93.8% | SK-MEL-28 melanoma 115%

Cc1nccc2c3ccc(OCc4cn(-c5ccc(Cl)cc5)nn4)cc3n(CC(C)C)c12
active: HT29 colon 1.3% | SK-MEL-5 melanoma -78.3% | LOX IMVI melanoma 3.05%
inactive: HCT-15 colon 18.7% | SNB-75 CNS 55.8% | SNB-19 CNS 38.9% | U251 CNS 26.9% | PC-3 prostate 17.4% | UACC-62 melanoma 24.2% | SK-MEL-28 melanoma 25.2%

C=C1C(=O)O[C@H]2[C@H]1CC/C(COC(=O)Nc1nc3ccccc3[nH]1)=C\CC[C@@]1(C)O[C@@H]21
inactive: HCT-15 colon 25.3% | HT29 colon 42.2% | SNB-75 CNS 75.7% | SNB-19 CNS 91.1% | U251 CNS 90.2% | PC-3 prostate 67.5% | SK-MEL-5 melanoma 83.7% | UACC-62 melanoma 53.9% | LOX IMVI melanoma 69.6% | SK-MEL-28 melanoma 61.4%

COc1ccc(C2=NN(c3ccc(S(N)(=O)=O)cc3)C(c3ccc(Cl)cc3)C2)c(O)c1 (stereo not given)
inactive: HCT-15 colon 52.7% | HT29 colon 49.9% | SNB-75 CNS 70.1% | SNB-19 CNS 85.3% | U251 CNS 57.7% | PC-3 prostate 27.7% | SK-MEL-5 melanoma 75.4% | UACC-62 melanoma 52.9% | LOX IMVI melanoma 77.2% | SK-MEL-28 melanoma 74.9%

COc1ccc2oc(=O)cc(-c3nc4ccc(N)cc4[nH]3)c2c1
inactive: HCT-15 colon 97.7% | HT29 colon 97.3% | SNB-75 CNS 53.6% | SNB-19 CNS 90.9% | U251 CNS 86.2% | PC-3 prostate 81.1% | SK-MEL-5 melanoma 81.5% | UACC-62 melanoma 91.5% | LOX IMVI melanoma 78.6% | SK-MEL-28 melanoma 111%

CCCCN(CCCC)CC(CN(CC)CC)OC(=O)Nc1ccccc1 (stereo not given)
inactive: HCT-15 colon 63.4% | HT29 colon 37.1% | SNB-75 CNS 78.3% | SNB-19 CNS 107% | U251 CNS 96.8% | PC-3 prostate 89.6% | SK-MEL-5 melanoma 100% | UACC-62 melanoma 111% | LOX IMVI melanoma 87.7% | SK-MEL-28 melanoma 105%

C#Cc1cccc(Nc2ncnc3ccc(NC(=O)c4ccccc4)cc23)c1
inactive: HCT-15 colon 65.3% | HT29 colon 82.4% | SNB-75 CNS 67.2% | SNB-19 CNS 89.5% | U251 CNS 85.4% | PC-3 prostate 75.8% | SK-MEL-5 melanoma 95.5% | UACC-62 melanoma 95.2% | LOX IMVI melanoma 81.7% | SK-MEL-28 melanoma 93.9%

Nc1cc(N)nc(SCC(=O)O)n1
inactive: HCT-15 colon 110% | HT29 colon 85.1% | SNB-75 CNS 100% | SNB-19 CNS 100% | U251 CNS 93.4% | PC-3 prostate 89.9% | SK-MEL-5 melanoma 99.8% | UACC-62 melanoma 99.1% | LOX IMVI melanoma 97.4% | SK-MEL-28 melanoma 106%

c1ccc(-c2n(Cc3ccc4ccccc4n3)cc[n+]2Cc2ccc3ccccc3c2)cc1
inactive: HCT-15 colon 70.5%
active: HT29 colon -9.68% | SNB-75 CNS 3.74% | SNB-19 CNS 9.86% | U251 CNS 8.14% | PC-3 prostate 1.28% | SK-MEL-5 melanoma -95.2% | UACC-62 melanoma -46.2% | LOX IMVI melanoma -25.9% | SK-MEL-28 melanoma 0.22%

COc1cc(/C=C/C(=O)c2ccc(NC(=O)CSc3nnc(-c4cc(OC)c(OC)c(OC)c4)n3-c3ccccc3)cc2)cc(OC)c1OC
active: HCT-15 colon -37.6% | HT29 colon 1.25% | U251 CNS -8.68% | LOX IMVI melanoma -52.3%
inactive: SNB-75 CNS 45.4% | SNB-19 CNS 35.8% | PC-3 prostate 28% | SK-MEL-5 melanoma 17.6% | UACC-62 melanoma 20.8% | SK-MEL-28 melanoma 33.3%

CN(C)CCCn1c2c(c3cc(-c4ccco4)ccc3c1=O)C(=O)c1ccccc1-2
inactive: HCT-15 colon 54.4% | HT29 colon 21% | SNB-75 CNS 62.4% | SNB-19 CNS 69.2% | U251 CNS 80.4% | PC-3 prostate 60% | SK-MEL-5 melanoma 78.3% | UACC-62 melanoma 50.9% | LOX IMVI melanoma 60.9% | SK-MEL-28 melanoma 103%

CCCCCCC/C=C/[C@H]1O[C@]23C(=O)C[C@@]4(C[C@@H](OC5OC(CO)C(O)C(O)C5O)C[C@@H]4[C@H]2C=C1C)OC3=O (stereo not given in full)
active: HCT-15 colon -5.27% | HT29 colon 0.865% | U251 CNS -2.96% | SK-MEL-5 melanoma 8.74% | LOX IMVI melanoma -67.7% | SK-MEL-28 melanoma -5.61%
inactive: SNB-75 CNS 70.6% | SNB-19 CNS 21.2% | PC-3 prostate 21% | UACC-62 melanoma 14.2%

Cc1cc(C)n(-c2nc(-c3cccs3)c(C#N)c(=O)[nH]2)n1
inactive: HCT-15 colon 71.1% | HT29 colon 100% | SNB-75 CNS 89.2% | SNB-19 CNS 96.3% | U251 CNS 90.8% | PC-3 prostate 94.2% | SK-MEL-5 melanoma 102% | UACC-62 melanoma 94.8% | LOX IMVI melanoma 84.7% | SK-MEL-28 melanoma 99.8%

CNS(=O)(=O)c1cccc(-c2ccc3c4c(n(C)c(=O)c3c2)-c2ccccc2C4=O)c1
inactive: HCT-15 colon 30.5% | HT29 colon 45.8% | SNB-75 CNS 65.9% | SNB-19 CNS 31.3% | U251 CNS 23.2% | PC-3 prostate 73.4% | SK-MEL-5 melanoma 48.3% | UACC-62 melanoma 56.3% | LOX IMVI melanoma 35.1% | SK-MEL-28 melanoma 93%

Nc1c(C(=O)Nc2ccccc2Cl)sc2nc3c(cc12)CN(Cc1ccccc1)CC3
inactive: HCT-15 colon 95.7% | HT29 colon 101% | SNB-75 CNS 113% | SNB-19 CNS 109% | U251 CNS 114% | PC-3 prostate 104% | SK-MEL-5 melanoma 97.7% | UACC-62 melanoma 101% | LOX IMVI melanoma 99.7% | SK-MEL-28 melanoma 102%

O=C(Nc1ccc2ncnc(Nc3ccc(F)c(Cl)c3)c2c1)c1ccccc1
inactive: HCT-15 colon 52.1% | HT29 colon 79% | SNB-75 CNS 28.5% | SNB-19 CNS 76.8% | U251 CNS 42.8% | PC-3 prostate 72.7% | SK-MEL-5 melanoma 86.5% | UACC-62 melanoma 92.2% | LOX IMVI melanoma 63.9% | SK-MEL-28 melanoma 97.5%

CCOC(=O)C1CCN(S(=O)(=O)/N=C2/NC(=O)NC2=C(Cl)Cl)CC1
active: HCT-15 colon -72.6% | HT29 colon -61.6% | U251 CNS -86.7% | UACC-62 melanoma -30.6% | LOX IMVI melanoma -65% | SK-MEL-28 melanoma -8.67%
inactive: SNB-75 CNS 55.5% | SNB-19 CNS 16.8% | PC-3 prostate 17.7% | SK-MEL-5 melanoma 14.1%

O=S(=O)(O)c1ccc(N=NSc2ccc3ccccc3c2)cc1
inactive: HCT-15 colon 104% | HT29 colon 93.8% | SNB-75 CNS 113% | SNB-19 CNS 105% | U251 CNS 96.9% | PC-3 prostate 81.3% | SK-MEL-5 melanoma 100% | UACC-62 melanoma 102% | LOX IMVI melanoma 86.8% | SK-MEL-28 melanoma 106%

Cc1[nH]c2ncnc(Oc3ccc(NC(=O)Nc4ccc(Cl)c(C(F)(F)F)c4)cc3)c2c1C
inactive: HCT-15 colon 48.3% | HT29 colon 50.2% | SNB-75 CNS 88.1% | SNB-19 CNS 73.4% | U251 CNS 52.5% | PC-3 prostate 35% | SK-MEL-5 melanoma 65.9% | UACC-62 melanoma 55.8% | LOX IMVI melanoma 43.4% | SK-MEL-28 melanoma 59.7%

CC(=O)c1cc2c(N)c(C(=O)Nc3ccccn3)sc2nc1C
inactive: HCT-15 colon 82.8% | HT29 colon 85.5% | SNB-75 CNS 75.1% | SNB-19 CNS 82.4% | U251 CNS 77.7% | PC-3 prostate 99.3% | SK-MEL-5 melanoma 64.5% | UACC-62 melanoma 57.8% | LOX IMVI melanoma 91.6% | SK-MEL-28 melanoma 82.1%

C[C@H]1[C@H](C)CC[C@]2(C(=O)OCCCC[P+](c3ccccc3)(c3ccccc3)c3ccccc3)CC[C@]3(C)C(=CC[C@@H]4[C@@]5(C)CC[C@H](OC(=O)C(Cl)Cl)C(C)(C)[C@@H]5CC[C@]43C)[C@H]12
active: HCT-15 colon -68.8% | HT29 colon -55.5% | SNB-75 CNS -24.5% | SNB-19 CNS -56.1% | U251 CNS -88.6% | PC-3 prostate -60.8% | SK-MEL-5 melanoma -100% | UACC-62 melanoma -67.8% | LOX IMVI melanoma -99.6% | SK-MEL-28 melanoma -77.4%

COc1ccc(C2C(c3ccccc3)C(=O)N2c2cc(OC)c(OC)c(OC)c2)cc1I (stereo not given)
inactive: HCT-15 colon 13.1% | SNB-75 CNS 57.5% | SNB-19 CNS 33.4% | U251 CNS 15.4% | PC-3 prostate 22.2% | UACC-62 melanoma 28.1% | LOX IMVI melanoma 24.3% | SK-MEL-28 melanoma 60.3%
active: HT29 colon 1.74% | SK-MEL-5 melanoma -41%

NC(=O)C(O)(c1ccccc1)c1ccccc1
inactive: HCT-15 colon 101% | HT29 colon 92.3% | SNB-75 CNS 89% | SNB-19 CNS 99.4% | U251 CNS 101% | PC-3 prostate 87.3% | SK-MEL-5 melanoma 106% | UACC-62 melanoma 95.9% | LOX IMVI melanoma 100% | SK-MEL-28 melanoma 112%

COc1ccccc1N1CCN(CCCOc2ccc(C(=O)/C=C3/C(=O)Nc4ccccc43)cc2)CC1
inactive: HCT-15 colon 74.7% | HT29 colon 25.8% | SNB-75 CNS 85.1% | SNB-19 CNS 84.6% | U251 CNS 64.1% | PC-3 prostate 40.9% | UACC-62 melanoma 56.1% | LOX IMVI melanoma 55.5% | SK-MEL-28 melanoma 86.1%
active: SK-MEL-5 melanoma -36.1%

O=C1Nc2ccc(Br)cc2/C1=N\N=C/c1cn(Cc2ccccc2)c2ccccc12
inactive: HCT-15 colon 103% | HT29 colon 91% | SNB-75 CNS 84.7% | SNB-19 CNS 98% | U251 CNS 94.6% | PC-3 prostate 75.1% | SK-MEL-5 melanoma 97.2% | UACC-62 melanoma 79.4% | LOX IMVI melanoma 98.1% | SK-MEL-28 melanoma 105%

N#Cc1c(-c2ccc(F)cc2)nc(N=Nc2c(O)[nH]c3ccccc23)nc1N1CCOCC1
inactive: HCT-15 colon 66.9% | HT29 colon 78.4% | SNB-75 CNS 22.5% | SNB-19 CNS 70.1% | U251 CNS 27.4% | PC-3 prostate 64.1% | SK-MEL-5 melanoma 64.7% | UACC-62 melanoma 48.8% | LOX IMVI melanoma 74.9% | SK-MEL-28 melanoma 72.3%

— PubChem BioAssay (NCI)
